This is a sample that favours compounds with a hit; in the whole collection about 4% have one here.
KCC2 mod: KCC2 cotransporter modulators, thallium flux, primary screen, cell-based, HEK293 KCC2, FluoZin-2 fluorescence, MLSMR. KCC2 cells, thallium flux FluoZin-2 fluorescence. B-score of Tl+ flux slope (higher = more flux/activation; lower = inhibition) at 10 µM. actives 2.2% (n = 190,000). AID 1456, 2008;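 active = thallium flux slope and its plate-corrected score both differing from the plate sample mean at a set confidence after two filtering rounds, in either direction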;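 also: slope of fluorescence scaled to starting intensity during 10 to 20 s after thallium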
HSV augment: enhancers of HSV replication in host cells, fold increase, host cell viability | AID 1956, 2009 | maximum fold increase | actives 0.005% (n = 220,000) | HSV replication augmentation in cells; in the data active = maximum fold increase above about 1.5; inconclusive = no clear call, values can overlap the other calls; tested in PC3 cells
Measles CPE: compounds protecting cells from measles virus cytopathic effect, primary screen, measles RdRp inhibitor project, single point, MLSMR library, absorbance; Measles virus-infected cells, CPE protection; protection (pct of control), % at 4 µM; actives 1.5% (n = 140,000); AID 841, 2007; in the data active = protection mostly above about 24%, no sharp cut-off; inactive = mostly below about 26%
Arbovirus inh: antivirals against arbovirus infection, primary screen, cell-based, full library, 10K replicate subset. arbovirus infection cell-based antiviral screen. inhibition, % at 10 µM. actives 0.37% (n = 200,000). AID 1251, 2008; in the data active = inhibition above about 30%
ROMK mod: ROMK potassium channel modulators, primary screen, cell-based, thallium flux, MLSMR library; Tet-inducible ROMK, thallium flux fluorescence; actives lie on both sides; ATP-sensitive inward rectifier potassium channel 1 (Homo sapiens), P48048; actives 2% (n = 130,000); B-score at 10 µM; AID 1918, 2009;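 active = signal ratio slope over the read window, or its plate-corrected B-score, at least 3 SD from the plate mean, either direction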;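 also: B-score of the F/F0 ratio slope over 7 to 12 s after thallium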
Target sequence (P48048 whole entry, looked up): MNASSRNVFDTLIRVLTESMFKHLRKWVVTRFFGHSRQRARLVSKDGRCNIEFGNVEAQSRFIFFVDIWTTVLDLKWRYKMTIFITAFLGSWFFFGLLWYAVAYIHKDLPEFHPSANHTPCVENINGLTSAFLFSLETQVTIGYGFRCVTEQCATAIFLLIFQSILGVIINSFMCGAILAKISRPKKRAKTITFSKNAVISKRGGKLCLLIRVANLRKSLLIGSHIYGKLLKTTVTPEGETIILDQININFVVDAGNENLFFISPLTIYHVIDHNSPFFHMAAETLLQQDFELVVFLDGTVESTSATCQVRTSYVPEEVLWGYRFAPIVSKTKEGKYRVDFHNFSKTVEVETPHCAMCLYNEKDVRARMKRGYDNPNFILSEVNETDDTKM
KCC2 secondary: KCC2 modulators in sodium-free buffer, confirmation, cell-based, HEK293 KCC2, thallium flux, secondary assay | shares compounds with KCC2 mod | AID 1713, 2009 | normalised thallium flux (F/F0 slope) at 10 µM | FluoZin2 fluorescence; hits give high values | actives 15% (n = 3,700);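 active = thallium flux slope above the same plate's solvent-only control mean plus 3 SD; inconclusive = the two replicate wells disagree; inactive = no significant difference from solvent-only control wells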
KCC2 bumet counter: thallium flux persisting under bumetanide in KCC2 cells, confirmation, counter-screen for KCC2 modulator project, cell-based, HEK293 KCC2, FluoZin2, secondary assay 3. normalized thallium flux at 10 µM. shares compounds with KCC2 mod. actives 49% (n = 3,700). AID 1714, 2009. HEK293-KCC2 + bumetanide/ouabain; hits give high values;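 active = thallium entry rate above the same plate's blocked-transporter control wells by more than 3 SD; inconclusive = the two repeat wells disagree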;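 also: raw slope of fluorescence over initial fluorescence between 10 and 20 s after thallium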
KCC2 secondary2: KCC2 modulators without ouabain present, confirmation, cell-based, HEK293 KCC2, thallium flux, FluoZin2, secondary assay 2; shares compounds with KCC2 mod; thallium flux FluoZin2 fluorescence; actives lie on both sides; F/F0 rise rate, 10–20 s post-thallium; normalized thallium flux at 10 µM; actives 23% (n = 3,700); AID 1715, 2009;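 active = thallium flux slope more than 3 SD above or below the plate's solvent-only control mean, mostly below; inconclusive = the two repeat wells disagreed; inactive = no significant shift from solvent-only controls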;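 also: raw slope with 0.1% DMSO as baseline and bumetanide as block control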
HEK counter1: thallium flux modulation in parental HEK cells, confirmation, counter-screen for KCC2 modulator project, cell-based, counterscreen 1; actives 46% (n = 3,700); HEK293 parental cells, thallium flux FluoZin2, ouabain; baseline-ratio fluorescence slope, 10–20 s after thallium; AID 1716, 2009; thallium flux rate (normalised fluorescence) at 10 µM; shares compounds with KCC2 mod;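 active = thallium flux rate significantly above the same plate's solvent-only control wells, beyond their mean plus 3 SD; inconclusive = the two replicate wells gave conflicting results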
KCC2 ouabain: KCC2 inhibitors and activators, ouabain retest, confirmation, HEK-KCC2 cells. shares compounds with KCC2 mod. HEK293-KCC2, thallium flux FluoZin2 fluorescence; bidirectional: low = inhibitor, high = activator. raw Tl+ flux slope (below DMSO = inhibition, above = activation) at 10 µM. actives 48% (n = 3,700);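 active = thallium flux slope beyond 3 SD from same-plate DMSO control mean in most replicates, usually higher, sometimes lower; inconclusive = repeat tests gave conflicting results; inactive = no significant difference from controls in most replicates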;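 also: slope of initial-normalized fluorescence between seconds 10 and 20 after thallium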
HEK293 Tl flux2: native HEK Tl+ uptake effects, second counter-screen – HEK cells, counterscreen 2, counter-screen for KCC2 modulator project, confirmation | shares compounds with KCC2 mod | HEK293 parental, thallium flux FluoZin-2 fluorescence slope | thallium flux slope at 10 µM | actives 33% (n = 3,700);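 active = thallium flux slope above the same plate's solvent-control mean plus 3 SD in both duplicate wells; inconclusive = duplicate wells that disagreed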;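 also: run without ouabain in cells lacking the KCC2 cotransporter; slope of fluorescence scaled to its starting value between 10 and 20 s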
* = called active by the depositor; i = inactive; ? = inconclusive; . = no result given.

SMILES	KCC2 mod	HSV augment	Measles CPE	Arbovirus inh	ROMK mod	KCC2 secondary	KCC2 bumet counter	KCC2 secondary2	HEK counter1	KCC2 ouabain	HEK293 Tl flux2
CC1=C(C(N)=O)C(c2ccc(Cl)cc2Cl)n2ncnc2N1 (centres undefined)	0.31	i	7	12	.	.	.	.	.	.	.
CC(/C=N/n1c(COc2ccccc2)n[nH]c1=S)=C\c1ccco1	121*	i	.	.	.	0.015*	0.17*	0.034	0.055*	0.046*	0.014*
C/C(=N/NC(=O)c1cc(-c2ccc(Cl)s2)[nH]n1)c1ccco1	10*	i	.	.	-0.03	0.0077	0.0096*	0.029	0.013*	0.021	?
Cc1ccc(-c2ccnc(=S)[nH]2)cc1	.	i	2	3	0.29	0.023*	0.032*	0.041*	0.033*	0.034*	0.035*
C=CCn1c(Cc2cccs2)nnc1SC/C=C/c1ccccc1	-4*	i	6	-3	-1.4	0.0051	?	?	0.0053*	0.014*	0.0085*
COc1cc(/C=C/CN2CCN(CCC(C)C)C(CCO)C2)ccc1O (centres undefined)	0.73	i	.	-10	-0.73	.	.	.	.	.	.
O=C(CN1C(=O)C2C3C=CC(C3)C2C1=O)NCCN1CCCc2ccccc21 (centres undefined)	4.5*	.	1	-1	.	0.0076	0.006	0.031	0.0069	0.021	0.0096
CCOC(=O)c1sc2nc(NC(=O)c3cccs3)sc2c1C	.	.	.	3	.	.	.	.	.	.	.
Cc1ccc(C2=NC3(CCCC3)NC2=S)cc1	5.6*	i	.	5	-0.76	0.011	0.019*	0.03	0.011*	0.024	?
N#CCc1cnc2ccccc2n1	0.86	i	.	.	.	.	.	.	.	.	.
COc1ccc(C(=O)CSC2=C(C#N)C3(CCCCC3)C(C#N)=C(N)N2)cc1	-2.9	i	9	-10	0.12	0.0073	0.0052	0.034	0.0064*	0.016*	0.011
C=C(C)C(=O)OC1(C(F)(F)F)Oc2cc(C)ccc2NC1=O (centres undefined)	0.31	i	9	-41	.	.	.	.	.	.	.
CC1CC(C)CN(S(=O)(=O)c2ccc(C(=O)Nc3nnc(-c4cccs4)o3)cc2)C1 (centres undefined)	12*	.	15	-19	0.86	0.0056	0.032*	0.041*	0.025*	0.034*	0.024*
CC(=O)Nc1ccc(SCC(=O)c2cc(C)n(CC(F)(F)F)c2C)cc1	0.016	i	23	7	-0.8	.	.	.	.	.	.

Compound activity: PubChem, several laboratories
